PubChem BioAssay AID1851 (National Center for Advancing Translational Sciences (NCATS), 2009)
The campaign covered roughly 16,000 compounds. About 2,600 (16%) were called active. Another 20% or so got no clear call; they are omitted. Only a sample is shown. Values without a mark were called inactive. Calls come from the whole dose curve; as a rule, active = well fitted curve in the direction sought with a large enough effect; inconclusive = small, poorly fitted or top-dose-only effect, or effect the other way; inactive = no such curve, though single readings can be large or run the other way.

target: Cytochrome P450 2D6 (Homo sapiens) (UniProt P10635); assay: Cytochrome panel assay with activity outcomes; conditions: recombinant CYP, pro-luciferin dealkylation, luminescence, p450-cyp2d6; series mostly up to 57.1 µM; activity, negative = inhibition: at the top concentration
Sequence (P10635 whole entry, looked up): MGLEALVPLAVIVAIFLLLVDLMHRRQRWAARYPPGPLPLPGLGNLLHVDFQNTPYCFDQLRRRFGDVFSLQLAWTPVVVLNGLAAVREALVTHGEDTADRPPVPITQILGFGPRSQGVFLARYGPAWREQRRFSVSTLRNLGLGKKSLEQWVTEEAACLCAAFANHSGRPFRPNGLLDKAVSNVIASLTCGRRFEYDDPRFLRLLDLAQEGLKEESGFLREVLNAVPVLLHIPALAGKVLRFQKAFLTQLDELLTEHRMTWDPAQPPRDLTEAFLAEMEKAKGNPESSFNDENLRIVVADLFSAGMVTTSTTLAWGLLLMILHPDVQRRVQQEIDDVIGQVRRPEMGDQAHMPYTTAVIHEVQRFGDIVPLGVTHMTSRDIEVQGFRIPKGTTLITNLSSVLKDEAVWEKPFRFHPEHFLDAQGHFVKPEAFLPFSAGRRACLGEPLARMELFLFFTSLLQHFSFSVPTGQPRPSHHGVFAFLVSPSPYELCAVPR
% is set by controls: 0 for no effect and ±100 for the full control effect.

SMILES | activity, negative = inhibition | AC50
CC(=O)NCCNc1cc(-c2ccccc2CN(C)C)ncn1 | 9.47% | –
Cc1cc(C)cc(OCC(=O)NNC(=O)c2cc(C)[nH]n2)c1 | 2.9% | –
CCNc1ncc2nc(-c3cccs3)c(=O)n(CCC#N)c2n1 | – | 1.26 µM (active)
CC(=O)c1ccc(NC(=O)C2CC(c3ccc(F)cc3)=NO2)cc1 (stereo not given) | -28.2% | –
CCc1cc2c(=O)c(-c3nc4ccccc4[nH]3)coc2cc1OC(=O)N1CCOCC1 | -17.4% | –
COc1ccc(NC(=O)N2CC[C@@]3(CCCN(C(=O)c4cccc(F)c4)C3)C2)cc1 | 6.12% | –
COc1ccc(S(N)(=O)=O)cc1C(=O)NCCCN1CCN(c2cccc(Cl)c2)CC1 | -25.8% | –
O=[N+]([O-])c1ccc2nc(-c3ccc(Cl)cc3)n(OCc3ccccc3)c2c1 | -6.03% | –
CCCSc1nc(C)cc(C)c1C(N)=O | 0.375% | –
COc1ccc(C(=O)NNC(=S)NC(=O)c2ccco2)cc1 | 23.2% | –
O=C(NCc1ccccc1)c1ccc(Cl)cc1[N+](=O)[O-] | -27.1% | –
COc1ccc(C2C(C(=O)N3CCOCC3)CCC(=O)N2c2ccc(OC)cc2)cc1 (stereo not given) | 8.66% | –
c1ccc2c(c1)C(=Nc1ccc(N=C3c4ccccc4-c4ccccc43)cc1)c1ccccc1-2 | -8.16% [at 11.4 µM] | –
CC(C(=O)Nc1cccnc1)N1C(=O)C2C3C=CC(C3)C2C1=O (stereo not given) | 3.18% | –
COc1cc(CNCCN2CCOCC2)ccc1OCc1ccccc1Cl | – | 11.2 µM (active)
C[C@@H](COc1ccccc1)N(CCCl)Cc1ccccc1 | – | 0.158 µM (active)
O=C1C2[C@@H](c3ccccc3)N[C@@H](c3ccccc3)C1[C@H](c1ccccc1)N[C@H]2c1ccccc1 | -8.91% [at 11.4 µM] | –
COc1ccc(CCN=CC2=C(O)CC(C)(C)CC2=O)cc1 | -0.143% | –
O=C1NC(O)=NC1(c1ccccc1)c1ccccc1 | 1.34% | –
Cc1nn(-c2ccc(Cl)cc2)c2sc(C(=O)c3c(N)n(C)c(=O)n(C)c3=O)cc12 | 22% | –
Oc1ccc(Br)cc1CNn1cnnc1 | 22.7% | –
Cc1cc2nc(C3CCCN(C(=O)NCc4ccccc4)C3)[nH]c2cc1C (stereo not given) | – | 5.01 µM (active)

SMILES | activity, negative = inhibition | AC50
COC(=O)N1CCC2(CC1)CCN(C(c1ccccc1)c1ccccc1)CC2 | – | 7.94 µM (active)
CC(C)(C)NC(=O)NC(=O)CSc1nnc2ccccn12 | -0.138% | –
Cc1cc(Br)ccc1NCc1ccccn1 | – | 15.8 µM (active)
O=C1c2c(O)cc(O)cc2O[C@@H](c2ccc(O)c(O)c2)[C@H]1O | – | inactive
COc1ccc2c3c([nH]c2c1)[C@H]1C[C@@H]2[C@@H](C[C@@H](O)[C@H](OC)[C@H]2C(=O)O)CN1CC3 | 7.15% [at 11.4 µM] | –
COc1ccc(-n2c(C)n[nH]c2=O)cc1OC | 6.47% | –
O=C(Nc1ccccc1)N1CCOCC1 | -16.4% | –
O=c1c(-c2ccc(Cl)cc2)nc2cnc(N3CCOCC3)nc2n1C1CC1 | -4.21% | –
N#Cc1ccc(CN2CCC3(CC2)CCN(C(=O)c2ccncc2)CC3)cc1 | – | 6.31 µM (active)
COc1ccc(/C=C/c2ccncc2)cc1 | – | 8.91 µM (active)
CCCS(=O)(=O)N1CCCC(C(=O)N2CCN(C(=O)OCC)CC2)C1 (stereo not given) | -12.2% | –
CCOC(=O)c1cn(-c2nc(-c3ccc(Cl)cc3)cs2)c2c(F)c(N3CC(C)OC(C)C3)c(F)cc2c1=O (stereo not given) | -6.02% | –
N#Cc1cc(-c2ccc(Cl)cc2)cnc1Sc1ccc(F)cc1 | 12.5% | –
COc1ccc(-c2nc3ccccc3c(=O)n2N)cc1 | -1.03% | –
O=[N+]([O-])c1ccc(N2CCN(CCOc3nonc3-c3ccccc3)CC2)c(Cl)c1 | – | 0.112 µM (active)
CC1CCCCN1c1nc(-c2ccncc2)nc2ccccc12 (stereo not given) | – | 7.94 µM (active)
Nc1ccc(C(=O)C[C@H](N)C(=O)O)cc1O | -0.576% [at 11.4 µM] | –
CCCCCNCc1cccc(Br)c1 | – | 2 µM (active)
O=C(Cn1c(C(F)(F)F)nc2ccccc21)c1ccc(F)cc1 | – | inactive
C/C(=C\c1ccco1)C1C(C#N)=C(N)Oc2n[nH]c(-c3ccccc3)c21 (stereo not given) | – | 31.6 µM (active)
CC(C)CCNC(=O)Cc1ccccc1[N+](=O)[O-] | -21.8% | –
CCCCS(=O)(=O)NC1=NCN(Cc2ccco2)CN1 | -3.88% | –

SMILES | activity, negative = inhibition | AC50
COc1ccc(C2C(C#N)=C(N)N(Nc3ccccc3)C3=C2C(=O)CC(C)(C)C3)cc1C (stereo not given) | -20% | –
CN1CCN(c2ncc3nc(-c4cn(C)c5ccccc45)c(=O)n(C)c3n2)CC1 | 11.6% | –
O=C(Oc1ccccc1)N1CCC2(CC1)CN(c1ccncc1)C2 | 5.3% | –
Cc1cc(C)c(S(=O)(=O)NNC(=O)C2CCN(Cc3ccccc3)CC2)c(C)c1 | – | 15.8 µM (active)
O=C(O)C1CCN(c2ncnc3ccc(-c4ccccc4C(F)(F)F)cc23)CC1 | -1.69% | –
Cc1ccc(-c2ccc(/C=N/NC(=S)Nc3ccccc3)o2)cc1[N+](=O)[O-] | 5.91% | –
COc1ccccc1CNC(=O)C1CC(=O)N(C2CCCC2)C1 (stereo not given) | 0.967% | –
COC(=O)C/C=C\[C@@H](C)[C@@H](/C=N\OC[C@@H]1O[C@H](c2ccccc2)C=C[C@@H]1Oc1ccc(OC)cc1)NS(=O)(=O)c1ccc(C)cc1 | -14% [at 11.4 µM] | –
Cc1cc(C)c(C#N)c(Oc2ccc(F)cc2)n1 | 9.74% | –
Cc1ccc(CS(=O)(=O)CCC(=O)NCc2cccs2)cc1 | – | 11.2 µM (active)
CC1=NN(c2ccccc2)C(=O)/C1=C\c1c(C)[nH]n(-c2ccccc2)c1=O | 7.79% | –
COC(=O)c1sc2ncccc2c1OCc1c(Cl)cccc1Cl | -22.2% | –
Cc1cc(C)cc(C(=N)c2ccccc2Cc2cccc3ccccc23)c1 | 5.99% [at 11.4 µM] | –
CCOc1ccc(CC(=O)Nc2sc(Cc3ccccc3)c(C)c2C(N)=O)cc1OCC | -3.45% | –
CC(C)/C(=N/[N+](C)(C)C)c1ccccc1 | 6.75% [at 11.4 µM] | –
O=C(O)c1cc(-c2ccc(-c3ccccc3)cc2)nc2cc3ccccc3cc12 | -10.7% [at 11.4 µM] | –
COc1ccc(CC(=O)Nc2cccc(/C(C)=N/NC(=O)c3cccc([N+](=O)[O-])c3)c2)cc1 | -14.5% | –
O=C(O)c1nnsc1-c1csnn1 | -6.92% [at 11.4 µM] | –
CCC(C)OC(=O)C1=C(C)NC(=O)CC1c1ccccc1OC (stereo not given) | -6.88% | –
Cc1ccc(CS(=O)(=O)CCC(=O)NCCCN2CCCC2)cc1 | -24.2% | –
O=C1Cc2c([nH]c3ccc(Br)cc23)-c2ccccc2N1 | – | 0.398 µM (active)
